Compound activity deposited in PubChem by several laboratories.
MEKK2 WT-MEK5 – modulators of MEK5 binding to wildtype MEKK2, primary screen, biochemical, multiplex bead flow cytometry, Alexa488-MEK5; Alexa488-MEK5 binding to MEKK2 WT; actives lie on both sides; binding response (% of control), % at 10 µM; hit rate 1.1% among 290,000; AID 1531, 2009; in the data active = binding response below about 67% or above about 130%
MEKK2mut PB1 HTS – MEK5 binding signal on mutant MEKK2 PB1, primary screen, biochemical, multiplex bead flow cytometry, Alexa488-MEK5; Alexa488-MEK5 binding to MEKK2 mutant; percent response, % at 10 µM; hit rate 0.35% among 290,000; AID 1530, 2009; in the data active = percent response above about 24%, passing the limit was not always enough
Mot1-301 SUMO – yeast Mot1-301 growth rescue at high temperature, primary screen, SUMOylation pathway inhibitor project, S. cerevisiae, ATP luminescence, 38.5C. S. cerevisiae Mot1-301 growth rescue; percent above DMSO median, 100 means doubled. growth rescue, % at 18.8 µM. hit rate 1% among 320,000. AID 2716, 2010;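 active = every valid replicate shows activation above 250% relative to neutral control wells; inactive = the rest, any valid replicate at or below 250%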
CHT block – inhibitors of human choline transporter CHT. High affinity choline transporter 1 (Homo sapiens), Q9GZV3. CHT-expressing cells, membrane potential dye, choline response; hits give low values. B-score at 10 µM. hit rate 0.86% among 310,000;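 active = B-score over 3 SD under the library average, and starting fluorescence ratio not unusually high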;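 also: choline stimulus applied at its EC90 after an EC20 pre-addition; B-score computed on integrated fluorescence ratio after choline addition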
Target sequence (Q9GZV3 whole entry, looked up): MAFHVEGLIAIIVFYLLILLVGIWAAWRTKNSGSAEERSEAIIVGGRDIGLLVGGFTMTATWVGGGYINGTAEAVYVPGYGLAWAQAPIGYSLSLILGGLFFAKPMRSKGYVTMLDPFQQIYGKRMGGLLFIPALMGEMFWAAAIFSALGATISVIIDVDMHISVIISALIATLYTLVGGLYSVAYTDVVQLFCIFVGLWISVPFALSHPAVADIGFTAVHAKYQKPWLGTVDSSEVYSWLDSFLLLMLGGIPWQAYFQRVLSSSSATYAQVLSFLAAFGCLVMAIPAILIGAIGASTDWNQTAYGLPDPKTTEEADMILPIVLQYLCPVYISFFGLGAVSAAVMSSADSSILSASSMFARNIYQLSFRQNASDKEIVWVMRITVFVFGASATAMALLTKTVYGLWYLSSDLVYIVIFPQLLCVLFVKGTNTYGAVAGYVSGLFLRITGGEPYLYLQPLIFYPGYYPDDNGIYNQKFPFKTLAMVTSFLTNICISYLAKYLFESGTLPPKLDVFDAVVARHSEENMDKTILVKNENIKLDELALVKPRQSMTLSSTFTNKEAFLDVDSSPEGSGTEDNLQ
MEKK3 PB1 HTS – modulators of MEKK3-MEK5 PB1 binding, primary screen, biochemical, wildtype MEKK3, multiplex bead flow cytometry, Alexa488-MEK5; Mitogen-activated protein kinase kinase kinase 3 (Homo sapiens), Q99759; binding response (% of control), % at 10 µM; hit rate 1.4% among 290,000; bead-based flow cytometry, Alexa488-MEK5 binding to MEKK3; actives lie on both sides; 0 = blocked by unlabeled MEK5, 100 = vehicle; AID 1529, 2009;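 active = binding response more than 3 SD above or below the average of its plate-row segment, actives on both sides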;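 also: Alexa488 bead fluorescence after subtracting the streptavidin-only scavenger bead signal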
CHT allo act – CHT positive allosteric modulators, primary screen, cell-based, membrane potential dye, choline EC20; High affinity choline transporter 1 (Homo sapiens), Q9GZV3; CHT-expressing cells; hits give high values; LV-AA mutant CHT in HEK293 cells; B-score at 10 µM; hit rate 0.49% among 310,000; AID 488977, 2010;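 active = initial fluorescence not abnormally high and integrated response B-score, plate-corrected, over 3 SD above library mean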
MEKK2wt confirm – modulators of MEK5 binding to wildtype MEKK2, confirmation, biochemical, single concentration, multiplex bead flow cytometry | hit rate 2.4% among 5,900 | binding response (% of control), % at 10 µM | shares compounds with MEKK3 PB1 HTS | AID 1892, 2009 | Alexa488-MEK5 binding to MEKK2 WT; actives lie on both sides; in the data active = binding response below about 16% or above about 210%; inactive = in between
MEKK2mut-MEK5 – mutant MEKK2 PB1-MEK5 binding signal retest – biochemical, single concentration, multiplex bead flow cytometry, confirmation; shares compounds with MEKK3 PB1 HTS; Alexa488-MEK5 binding to MEKK2 mutant; percent response, % at 10 µM; hit rate 2% among 5,900; in the data active = percent response mostly above about 71%, no sharp cut-off; inactive = mostly below about 38%;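 also: higher means compound restores mutant binding toward wildtype level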
MEKK3 confirm – MEKK3 wild-type PB1 binding to MEK5, inhibitors, confirmation, biochemical, bead multiplex flow cytometry, single concentration, wildtype; shares compounds with MEKK3 PB1 HTS; Alexa488-MEK5 binding to MEKK3; hits give low values; binding response (% of control), % at 10 µM; hit rate 1.8% among 5,900;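 active = binding response below 72% of control, or above a set upper limit, though filed actives all read lower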;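 also: lower values mean stronger disruption of MEK5 binding to MEKK3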
Numbers stand for hits; i = inactive; nt = no result given; [ ] = another dose, or the depositor's remark. Only some compounds are listed: those with a hit (about 4.1% of all), similar ones and a draw of the others.

SMILES	MEKK2 WT-MEK5	MEKK2mut PB1 HTS	Mot1-301 SUMO	CHT block	MEKK3 PB1 HTS	CHT allo act	MEKK2wt confirm	MEKK2mut-MEK5	MEKK3 confirm
O=C(CSc1nnc(CNc2cccc(Cl)c2)o1)OC1CCCCC1	i	i	i	i	i	i	nt	nt	nt
COc1ccc(/C=N/Nc2cc(C)nc3c(C)cccc23)cc1	279	71	i	i	i	i	i	i	i
COc1ccc(C(=O)C[n+]2cccc3cc(OC)ccc32)cc1	i	i	i	i	i	i	nt	nt	nt
N=c1scc(-c2ccccc2)n1/N=C/c1ccco1	i	55	i	i	i	i	i	i	i
CCc1ccccc1N/C(=N\S(=O)(=O)c1ccccc1)C(F)(F)F	i	i	i	i	i	i	nt	nt	nt
O=[N+]([O-])c1ccc2c(c1)C(N1CCOCC1)/C(=C/COc1ccc3ccccc3c1Br)O2 (stereo not drawn)	i	i	i	i	i	i	nt	nt	nt
O=C(OCC(=O)N1CCCc2ccccc21)c1ccc(Cl)nc1	i	i	i	i	i	i	nt	nt	nt
CCN(Cc1ccccc1)S(=O)(=O)c1ccc(C(=O)N2CCN(c3nc4ccccc4s3)CC2)cc1	i	i	i	i	i	i	nt	nt	nt
COc1ccc2c(CC(=O)NC3CCCc4ccccc43)coc2c1 (stereo not drawn)	i	i	i	i	i	i	nt	nt	nt
CC(C)CN(C(=O)COC(=O)CSc1ccc([N+](=O)[O-])cc1)C1CCS(=O)(=O)C1 (stereo not drawn)	nt	nt	i	i	nt	i	nt	nt	nt
CCC1(c2ccc(Cl)cc2)NC(=S)N(c2ccccc2)N1 (stereo not drawn)	i	i	i	i	128	i	i	i	i
CCCCCCCN=CC1=C(O)CC(c2ccccc2)CC1=O (stereo not drawn)	i	i	i	i	i	i	nt	nt	nt
c1cncc(CNc2ncnc3sc4c(c23)CCC4)c1	i	i	i	i	i	i	nt	nt	nt
Cc1n[nH]c(C)c1Sc1ccccc1[N+](=O)[O-]	i	i	i	i	57[inhibitor]	i	i	i	i
O=C(Nc1ccc2c(c1)nc1n2CCN(Cc2ccccc2)C1)c1cccs1	3.0[inhibitor]	i	i	i	i	i	i	i	i
CSCCCNC(=S)N1CCN(c2ccc(C(C)=O)cc2)CC1	6.0[inhibitor]	i	i	i	5.0[inhibitor]	i	i	i	i
Cc1[nH]n(-c2ccccc2)c(=O)c1C(=O)c1ccccc1	i	i	i	i	i	i	nt	nt	nt
Cc1ccc(S(=O)(=O)Cn2nnnc2C(C(C)C)N2CCC(C(N)=O)CC2)cc1 (stereo not drawn)	i	i	i	i	i	i	nt	nt	nt
CCc1ccc(-c2nc(CN3CCC(C(=O)NCCN(CC)c4ccccc4)CC3)c(C)o2)cc1	184.0	i	i	i	i	i	i	i	i
Cc1cc(Nc2ccccc2)nc(NCc2ccccc2)n1	167.0	67.0	i	i	i	i	i	i	i
O=C(CN(Cc1ccc(F)cc1)C(=O)c1ccco1)NCc1ccc(F)cc1	0.0[inhibitor]	i	i	i	0.0[inhibitor]	i	i	i	i
CCOc1ccc(OCc2cccc(C(=O)N3CCOCC3)c2)cc1	nt	nt	i	i	nt	i	nt	nt	nt
CC(C)(C)c1ccc(NC(=O)COC(=O)CCN2C(=O)c3cccc([N+](=O)[O-])c3C2=O)cc1	i	i	i	i	i	i	nt	nt	nt
c1ccc(CN2CCC(Nc3ncnc4sccc34)CC2)cc1	i	51	i	i	i	i	i	i	i
COc1cccc2cc(C(=O)N(Cc3ccccc3)CC3CCCO3)c(=O)oc12 (stereo not drawn)	i	i	i	i	124	i	i	i	i
SMILES	MEKK2 WT-MEK5	MEKK2mut PB1 HTS	Mot1-301 SUMO	CHT block	MEKK3 PB1 HTS	CHT allo act	MEKK2wt confirm	MEKK2mut-MEK5	MEKK3 confirm
COc1ccc(OC)c(S(=O)(=O)N2CCC(C(=O)NC3CC3)CC2)c1	i	i	i	i	i	i	nt	nt	nt
CCN1CCN(C(c2ccc(OC)cc2)c2nnnn2Cc2ccc3c(c2)OCO3)CC1 (stereo not drawn)	i	i	i	i	144	i	i	i	i
COCCN(C(=S)Nc1cccc(OC)c1)C1CCN(C(C)=O)CC1	i	i	i	i	i	i	nt	nt	nt
O=C1CC(=C2c3ccccc3-c3ccccc32)C(=O)N1CCCCN1CCN(c2ccccc2)CC1	155	i	i	i	i	i	i	i	i
COc1ccccc1OCc1nnc(SCC(=O)Nc2nnc(C3CC3)s2)n1C	i	i	i	i	i	i	nt	nt	nt
CCc1ccccc1Nc1nn2c(=O)c3ccc(C(=O)NCc4ccccn4)cc3nc2s1	i	i	i	i	i	i	nt	nt	nt
Nc1c(S(=O)(=O)c2cccs2)c2nc3ccccc3nc2n1/N=C/c1cccc(O)c1	i	i	i	i	i	i	nt	nt	nt
Cc1ccc(NC(=S)N(Cc2ccco2)C2CCN(C(C)C)CC2)cc1	i	i	i	i	132	i	i	i	i
O=C(COC(=O)Cc1ccccc1F)Nc1ccc2c(c1)OCCO2	i	i	i	i	138	i	i	i	i
CCN(CC(=O)NCc1ccc(F)cc1)C(=O)CN1CCN(c2cc(Cl)ccc2C)CC1	i	i	i	i	i	i	nt	nt	nt
CN1C(=O)CSC1=NC12CC3CC(CC(C3)C1)C2	30[inhibitor]	i	i	i	20[inhibitor]	i	i	i	i
COc1cc(/C=N/NC(=O)C(=O)NCC2CCCO2)ccc1O (stereo not drawn)	i	i	i	i	162	i	i	i	i
CC(C)CC(OC(=O)CC1Sc2ccccc2NC1=O)C(=O)NC1CCCC1 (stereo not drawn)	i	i	i	i	i	i	nt	nt	nt
CC(C)c1ccc(S(=O)(=O)c2n[nH]n3c2nc(=O)c2ccccc23)cc1	i	i	i	i	i	i	nt	nt	nt
CCc1noc(C)c1C(=O)N(CC)CC(=O)NCc1ccc(Cl)cc1	nt	nt	i	nt	nt	nt	nt	nt	nt
CC(NC(=O)c1ccccc1F)c1nnc(SCC(=O)NC2CCCCC2)n1C (stereo not drawn)	i	i	i	i	i	i	nt	nt	nt
O=C(c1cccs1)c1ccc(-c2cccs2)s1	61[inhibitor]	i	i	i	i	i	i	i	i
Cc1ccccc1C(=O)N(Cc1nc2ccccc2c(=O)[nH]1)C1CCCC1	i	i	i	i	128.0	i	i	i	i
CC(C)(C)c1ccc(/C=C/C(=O)N2CCOCC2)cc1	i	i	i	i	134.0	i	i	i	i
